DAX1 inh-1: inhibitors of DAX1 repression of SF-1 activated StAR promoter; inhibition, % at 6.8 µM; AID 652010; HEK293T StAR-luciferase reporter, SF-1/DAX-1 repression relief; 370,000 compounds, 1.1% hits;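 active = inhibition above the mean over all tested compounds plus 3 SD, cut at about 3.6% in these data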;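 also: higher inhibition means more luminescence from relief of DAX-1 repression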
ssDAF12 agonist: activators of S. stercoralis DAF-12 nuclear receptor; HEK293 ssDAF-12/GRIP1 lit1-tk-luc reporter, luminescence; % of 3 µM dafachronic acid response; activation, % at 6.8 µM; 370,000 compounds, 1% hits; AID 652126;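 active = activation above the mean over all tested compounds plus 3 SD, cut at about 0.9% in these data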
hcDAF-12 act: H. contortus DAF-12 activation, primary screen | HEK293 hcDAF-12 lit1-tk-luc reporter, luminescence; 0% DMSO, 100% Δ7-dafachronic acid | activation, % at 6.8 µM | 370,000 compounds, 1.4% hits;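 active = activation above the mean of all tested compounds plus 3 SD, cut at about 5.5% in these data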
hgDAF12 agonist: hgDAF-12 agonism, primary luciferase screen; HEK293 GAL4-hgDAF12 UAS-luciferase reporter, agonist luminescence; normalized to butyrate control; activation, % at 6.8 µM; 370,000 compounds, 1.8% hits; AID 687014;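 active = activation above a cutoff set at the mean of all screened compounds plus 3 SD, cut at about 10% in these data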
DAX1 inh-2: inhibits human nuclear receptor DAX1; P51843; 340,000 compounds, 0.99% hits; HEK293 Gal4-DAX1 luciferase reporter, luminescence; AID 504766; inhibition, % at 6.75 µM;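 active = inhibition above the mean over all tested compounds plus 3 SD, cut at about 4.2% in these data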;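 also: inhibition shows as a rise in luminescence from relieved DAX1 repression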
Target sequence (P51843 207-470 limits assumed): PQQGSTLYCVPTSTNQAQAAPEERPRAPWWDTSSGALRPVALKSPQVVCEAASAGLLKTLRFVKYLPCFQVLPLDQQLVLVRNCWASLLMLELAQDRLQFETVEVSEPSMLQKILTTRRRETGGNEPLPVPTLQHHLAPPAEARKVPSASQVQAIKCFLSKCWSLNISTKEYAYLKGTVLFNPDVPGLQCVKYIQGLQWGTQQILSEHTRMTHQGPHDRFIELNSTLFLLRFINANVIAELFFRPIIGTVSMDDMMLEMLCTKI
DAX1 inh confirm: NR0B1 (human) inhibition, confirmation; HEK293T StAR-promoter luciferase reporter, SF-1/DAX-1 repression; inhibition, % at 6.8 µM; shares compounds with DAX1 inh-1; 2,400 compounds, 87% hits; AID 652134;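 active = inhibition above the average of every tested compound plus 3 SD, cut at about 3.8% in these data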;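 also: active compounds raise luminescence by relieving repression of the StAR reporter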
Target sequence (P51843 whole entry, looked up): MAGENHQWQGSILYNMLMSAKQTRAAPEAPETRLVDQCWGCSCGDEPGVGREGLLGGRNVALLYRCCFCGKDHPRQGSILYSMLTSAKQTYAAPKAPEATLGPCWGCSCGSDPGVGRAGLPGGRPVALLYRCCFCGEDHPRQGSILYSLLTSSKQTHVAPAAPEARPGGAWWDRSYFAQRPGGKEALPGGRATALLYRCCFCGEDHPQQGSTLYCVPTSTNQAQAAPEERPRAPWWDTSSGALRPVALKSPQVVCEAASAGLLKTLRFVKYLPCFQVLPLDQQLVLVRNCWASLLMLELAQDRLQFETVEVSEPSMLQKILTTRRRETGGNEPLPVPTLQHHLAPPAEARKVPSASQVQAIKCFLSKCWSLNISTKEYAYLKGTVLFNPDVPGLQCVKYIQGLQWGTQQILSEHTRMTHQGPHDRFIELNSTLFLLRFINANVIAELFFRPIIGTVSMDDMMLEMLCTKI
SF1 AF2mut Luc: nonselective inhibitor or artifact in SF-1 mutant DAX1 counter-screen | shares compounds with DAX1 inh-1 | HEK293 StAR-luciferase, SF-1 AF2 mutant, luminescence | inhibition, % at 6.8 µM | 2,400 compounds, 78% hits | AID 652136;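 active = inhibition above the mean of all tested compounds plus 3 SD, cut at about 3% in these data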
Large screens that a line does not name were inactive (follow-up assays come after a bar, where shown). In the library only some 4.1% were active in any assay of this set; here they are far more common.

COc1ccc(NC(=O)c2ccccc2NC(=O)C2CC=CCC2C(=O)O)cc1 (stereo unspecified)	DAX1 inh-1 5.6, hgDAF12 agonist 11.7 | DAX1 inh confirm 4.0 | SF1 AF2mut Luc 3.4
O=C(Nc1ccc(NC(=O)C2CC2)cc1)c1cccs1	DAX1 inh-1 7.1 | DAX1 inh confirm 8.3 | SF1 AF2mut Luc 5.3
CC(=O)c1ccc(-c2c(CCO)sc3ccccc23)cc1	DAX1 inh-1 5.7 (no result: DAX1 inh-2) | DAX1 inh confirm inactive | SF1 AF2mut Luc 3.0
FC(F)(F)Oc1cccc(Cn2ccc3ccc(-c4ccc5ccn(Cc6ccccc6)c5c4)cc32)c1	none (no result: DAX1 inh-2)
Oc1c(C2=NCCNC(C(F)(F)F)=C2)ccc2ccccc12	DAX1 inh-1 4.7, hgDAF12 agonist 19 | DAX1 inh confirm 6.5 | SF1 AF2mut Luc 4.6
COC(=O)c1cc2c(c3c4ccccc4n(S(=O)(=O)c4ccc(OC)cc4)c13)C(=O)N(Cc1ccco1)C2	none (no result: DAX1 inh-2)
Brc1ccc(/C=N/Nc2ccc3ccccc3n2)cc1	none
COC(=O)C1=C(C)N(Cc2ccc(F)cc2)C(=S)NC1c1cccc(OC)c1 (stereo unspecified)	none (no result: DAX1 inh-2)
C=CCOc1c(Br)cc(/C=N/Nc2ccc(C(=O)O)cc2)cc1OCC	DAX1 inh-1 7.3, hgDAF12 agonist 11.9 | DAX1 inh confirm 13.1 | SF1 AF2mut Luc 8.7
CS(=O)(=O)Oc1ccc(/C=C2\C(=N)N3N=C(CC(=O)N4CCOCC4)SC3=NC2=O)cc1Cl	none
O=C(Nc1ccccn1)c1ccc(C(=O)c2ccccc2)cc1	DAX1 inh-1 9.0, hgDAF12 agonist 12.6 | DAX1 inh confirm 10.9 | SF1 AF2mut Luc 4.7
COc1ccc(CN2CCC(CNC(=O)NC3CCC(C)CC3)CC2)cc1 (stereo unspecified)	none (no result: DAX1 inh-2)
O=C(Nc1ccc2c(c1)OCCO2)c1c(F)cccc1F	none (no result: DAX1 inh-1, ssDAF12 agonist, hcDAF-12 act, hgDAF12 agonist)
Cc1ccccc1C(=O)n1ccc2ccc(-c3ccc4ccn(Cc5ccc(C#N)cc5)c4c3)cc21	none (no result: DAX1 inh-2)
CCOC(=O)N1CCC(NC(=O)c2ccc3c(c2)N=C(C)c2c(C)ccc(C)c2S3)CC1	DAX1 inh-1 9.0 | DAX1 inh confirm 14.8 | SF1 AF2mut Luc inactive
COc1ccc(C(=O)COC(=O)c2cccc(-n3cnnn3)c2)c(OC)c1	DAX1 inh-1 4.6 | DAX1 inh confirm 7.8 | SF1 AF2mut Luc 4.4
Cc1ccc(C)c(OCc2cc(C(=O)N3CCN(c4ccccc4)CC3)no2)c1	DAX1 inh-1 6.3 | DAX1 inh confirm 5.3 | SF1 AF2mut Luc 4.8
NC(=O)COC(=O)C12CC3CC(CC(O)(C3)C1)C2	none
Cc1csc(NC(=O)c2ccc(COc3cccc(F)c3)o2)n1	none (no result: DAX1 inh-2)
CC1CCN(C(=O)c2ccccc2SCC(=O)NCC2CCCCC2)CC1	none
COc1ccc(-c2csc(-c3ccc(C(=O)O)cc3)n2)cc1	DAX1 inh-1 4.7, hgDAF12 agonist 12 | DAX1 inh confirm 12 | SF1 AF2mut Luc 7.0
O=[N+]([O-])c1ccc(F)cc1OCc1nc(-c2cccs2)no1	DAX1 inh-1 6.9, ssDAF12 agonist 1.1, hcDAF-12 act 6.1, hgDAF12 agonist 12 | DAX1 inh confirm 8.7 | SF1 AF2mut Luc 4.8
CCC(=O)C1CCCN(C(=O)CCc2nnc(-c3ccc(C(C)=O)s3)o2)C1 (stereo unspecified)	DAX1 inh-1 5.3, hcDAF-12 act 6.0 | DAX1 inh confirm 6.8 | SF1 AF2mut Luc 4.8
CCC(C)c1ccc(NC(=O)Nc2cccnc2)cc1 (stereo unspecified)	DAX1 inh-1 6.4 | DAX1 inh confirm 4.7 | SF1 AF2mut Luc 3.6
COc1cccc(CNC(=O)C2C3C=CC4(CN(Cc5ccccc5)C(=O)C24)O3)c1OC (stereo unspecified)	none (no result: DAX1 inh-2)
COC(=O)[C@@]12CCCCC3=C1N(CCC3)C(=O)[C@H]2CC(=O)NCCCCc1ccccc1	none (no result: DAX1 inh-2)
O=C(c1ccc(F)cc1)C1CCN(CCCn2c(=O)[nH]c3ccccc32)CC1	none (no result: DAX1 inh-2)
COC(=O)c1ccccc1NC(=O)NCC1CCN(Cc2ccc(OC)cc2)CC1	none (no result: DAX1 inh-2)
O=C(c1ccncc1)N1CC[C@H]2[C@H](CCCN2Cc2cc(F)cc(F)c2)C1	none (no result: DAX1 inh-2)
O=c1[nH]c(=O)n([C@H]2C[C@H](O)[C@@H](CO)O2)cc1I	DAX1 inh-1 5.6 | DAX1 inh confirm 14 | SF1 AF2mut Luc 6.1
C/C(=N\NC(=O)c1cccc(C)c1O)c1ccc(NC(=O)Cc2ccccc2)cc1	DAX1 inh-1 6.0, hcDAF-12 act 6.5 | DAX1 inh confirm 4.8 | SF1 AF2mut Luc 3.8
CC(=O)c1c(C)[nH]c(C(=O)OCc2nc3ccsc3c(=O)[nH]2)c1C	DAX1 inh-1 7.1, hgDAF12 agonist 12.0 | DAX1 inh confirm 4.7 | SF1 AF2mut Luc 3.2
O=C(OCC(=O)N1CCCCC1)c1cc(=O)[nH]c2ccccc12	DAX1 inh-1 4.9 | DAX1 inh confirm inactive | SF1 AF2mut Luc inactive
O=C(c1cc(COc2ccc(F)cc2Cl)on1)N1CC2C[C@@H]3CC1C[C@H](C2)C3	DAX1 inh-1 5.7, hgDAF12 agonist 12.9 | DAX1 inh confirm 5.8 | SF1 AF2mut Luc inactive
Cc1ccc(-n2c(SCC(=O)Nc3ccccc3-c3ccccc3)nnc2-c2ccccn2)cc1	none (no result: DAX1 inh-2)
COc1ccc(NC(=O)CN(c2c(C)cccc2C)S(C)(=O)=O)cc1	none
COC(=O)CSc1nc(-c2cccs2)ccc1C#N	DAX1 inh-1 5.9, ssDAF12 agonist 1.8, hcDAF-12 act 6.5, hgDAF12 agonist 11.9 | DAX1 inh confirm 9.9 | SF1 AF2mut Luc 8.2
CC(C)NC(=O)N(C)C[C@H]1OCc2cn(nn2)CCCC(=O)N([C@H](C)CO)C[C@@H]1C	none (no result: DAX1 inh-2)
Cc1cccc2c1-c1sc(C(=O)N3CCCCC3)cc1CO2	DAX1 inh-1 5.3 | DAX1 inh confirm 9.6 | SF1 AF2mut Luc 5.7
O=C(Nc1nc2ncccn2c1-c1ccc(C(F)(F)F)cc1)c1ccc(F)cc1	none (no result: DAX1 inh-2)
CC(=O)Nc1ccc(C=NNc2ccc(S(=O)(=O)Nc3ccccc3C(=O)O)cc2[N+](=O)[O-])cc1	none
O=C(CCCN1C(=O)S/C(=C/C=C/c2ccccc2)C1=O)Nc1ccc(C(=O)O)cc1	DAX1 inh-1 5.3 | DAX1 inh confirm 5.2 | SF1 AF2mut Luc 3.8
CCn1c(-c2ccc(N(C)C)cc2)nc2ccccc21	none
CCn1c(SCC(=O)NN=Cc2ccc(C(=O)O)cc2)nc2ccccc21	none (no result: DAX1 inh-2)
COc1ccc(/C=N/Nc2ccc(C(=O)O)cc2)cc1OC	DAX1 inh-1 5.3, hcDAF-12 act 6.1, hgDAF12 agonist 11.1 | DAX1 inh confirm 16.6 | SF1 AF2mut Luc 5.8
CC(Sc1ccccc1F)C(=O)Nc1ccc2c(c1)OCCO2 (stereo unspecified)	DAX1 inh-1 4.9, ssDAF12 agonist 0.9 | DAX1 inh confirm 6.5 | SF1 AF2mut Luc 4.0
COC(=O)[C@]12C[C@H](CC(=O)N3CCCCC3)C(=O)N(CCC3=CCCCC3)C1=C[C@H](C(C)(C)C)O[C@@H]2C	none (no result: DAX1 inh-2)
Cc1ccccc1Cn1nnc(C(=O)Nc2ccc3c(c2)OCCO3)c1N	DAX1 inh-1 6.2 | DAX1 inh confirm 8.7 | SF1 AF2mut Luc 7.4
